Measurements published in PubChem BioAssay AID1159580 (chemical genetic matrix, 2015).
The campaign covered roughly 5,500 compounds. About 2,000 (36%) were called active. Another 18% or so got no clear call; they are omitted. Cut-off read from the data, not from the text of the source: active = normalized growth mostly below about 0.91 (no sharp cut-off); inconclusive = no clear call, values can overlap the other calls; inactive = mostly above about 0.92. The list shows a part of the results.

Assay: chemical genetic growth profiling, strain panel (AID 1159580);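 note: tested at 20 µM; growth read once vehicle control cultures reached saturation at 30 °C; 1 = growth at the plate median or of vehicle wells; lower values mean less growth of the strain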
Details: S. cerevisiae deletion strains, growth OD

Measured: normalized growth

CC1=NS(=O)(=O)c2cc(Cl)ccc2N1
inactive: locus YAL021C, strain ccr4, hits give low values 0.919 | locus YAL026C, strain drs2, hits give low values 0.972 | locus YAL030W, strain snc1, hits give low values 0.987 | locus YAL040C, strain CLN3, hits give low values 1 | locus YBL061C, strain skt5, hits give low values 0.984 | locus YBR009C, strain hhf1, hits give low values 0.984 | locus YBR023C, strain chs3, hits give low values 0.971 | locus YBR171W, strain sec66, hits give low values 0.972 | locus YBR231C, strain swc5, hits give low values 0.995 | locus YBR279W, strain paf1, hits give low values 0.952 | locus YCL011C, strain gbp2, hits give low values 0.985 | locus YCL016C, strain dcc1, hits give low values 0.976 | locus YCL061C, strain MRC1 (second series), hits give low values 0.995 | locus YCL069W, strain vba3, hits give low values 0.967 | locus YCR088W, strain abp1, hits give low values 0.971 | locus YDL005C, strain med2, hits give low values 0.972 | locus YDL040C, strain nat1, hits give low values 0.958 | locus YDR001C, strain nth1, hits give low values 0.967 | locus YDR069C, strain doa4, hits give low values 0.937 | locus YDR137W, strain rgp1, hits give low values 0.957 | locus YDR150W, strain NUM1, hits give low values 1.01 | locus YDR159W, strain sac3, hits give low values 0.936 | locus YDR195W, strain ref2 0.899 | locus YDR297W, strain sur2, hits give low values 0.974 | locus YDR334W, strain swr1, hits give low values 0.936 | locus YDR335W, strain msn5, hits give low values 0.971 | locus YDR363W, strain ESC2, hits give low values 0.973 | locus YDR392W, strain spt3, hits give low values 0.971 | locus YEL003W, strain gim4, hits give low values 0.984 | locus YEL037C, strain rad23, hits give low values 0.944 | locus YEL061C, strain CIN8 (second series), hits give low values 0.972 | locus YER002W, strain NOP16, hits give low values 0.999 | locus YER015W, strain faa2, hits give low values 0.971 | locus YER016W, strain bim1, hits give low values 0.963 | locus YER111C, strain swi4, hits give low values 0.99 | locus YER155C, strain BEM2 (second series), hits give low values 0.994 | locus YFR010W, strain ubp6, hits give low values 0.946 | locus YGL167C, strain pmr1, hits give low values 0.95 | locus YGL173C, strain kem1, hits give low values 0.995 | locus YGL227W, strain vid30, hits give low values 0.967 | locus YGL240W, strain doc1, hits give low values 0.953 | locus YGL253W, strain hxk2, hits give low values 0.951 | locus YGR078C, strain PAC10, hits give low values 1.01 | locus YHR013C, strain ard1, hits give low values 0.925 | locus YHR027C, strain rpn1, hits give low values 0.977 | locus YHR030C, strain SLT2, hits give low values 0.96 | locus YHR079C, strain IRE1, hits give low values 0.969 | locus YHR142W, strain chs7, hits give low values 0.948 | locus YJL092W, strain hpr5, hits give low values 0.986 | locus YJL095W, strain BCK1 (second series), hits give low values 0.961 | locus YJL095W, strain BCK1, hits give low values 0.974 | locus YJL115W, strain asf1, hits give low values 0.948 | locus YJL129C, strain trk1, hits give low values 0.975 | locus YJL154C, strain vps35, hits give low values 0.989 | locus YJL164C, strain tpk1, hits give low values 0.977 | locus YJL166W, strain qcr8, hits give low values 0.963 | locus YJL187C, strain SWE1, hits give low values 0.979 | locus YJR066W, strain TOR1, hits give low values 0.948 | locus YJR075W, strain HOC1, hits give low values 0.991 | locus YKL160W, strain elf1, hits give low values 0.981 | locus YKR026C, strain gcn3, hits give low values 0.958 | locus YKR091W, strain srl3, hits give low values 0.969 | locus YLL001W, strain dnm1, hits give low values 0.969 | locus YLL026W, hits give low values 0.985 | locus YLL041C, strain sdh2, hits give low values 0.981 | locus YLR027C, strain aat2, hits give low values 0.975 | locus YLR113W, strain HOG1, hits give low values 0.951 | locus YLR221C, strain rsa3, hits give low values 0.986 | locus YLR258W, strain gsy2, hits give low values 0.971 | locus YLR262C, strain YPT6 (second series), hits give low values 0.961 | locus YLR320W, strain mms22, hits give low values 0.971 | locus YLR342W, strain FKS1, hits give low values 0.992 | locus YLR357W, strain rsc2, hits give low values 0.944 | locus YLR370C, strain arc18, hits give low values 0.963 | locus YLR384C, strain iki3, hits give low values 0.984 | locus YML120C, strain ndi1, hits give low values 0.98 | locus YMR058W, strain fet3, hits give low values 0.97 | locus YMR125W, strain sto1, hits give low values 0.955 | locus YMR129W, hits give low values 0.955 | locus YMR205C, strain PFK2, hits give low values 0.966 | locus YMR231W, strain pep5, hits give low values 0.963 | locus YMR307W, strain GAS1, hits give low values 0.993 | locus YNL071W, strain lat1, hits give low values 0.949 | locus YNL175C, strain NOP13, hits give low values 1 | locus YNL183C, strain NPR1, hits give low values 0.906 | locus YNL197C, strain WHI3, hits give low values 0.996 | locus YNL209W, strain ssb2, hits give low values 0.979 | locus YNL224C, strain SQS1, hits give low values 1 | locus YNL248C, strain rpa49, hits give low values 0.998 | locus YNL322C, strain KRE1 (second series), hits give low values 0.966 | locus YNL322C, strain KRE1, hits give low values 0.953 | locus YNR049C, strain mso1, hits give low values 0.974 | locus YOR001W, strain rrp6, hits give low values 0.958 | locus YOR070C, strain gyp1, hits give low values 0.99 | locus YOR080W, strain dia2, hits give low values 0.942 | locus YOR083W, strain WHI5 (second series), hits give low values 1.02 | locus YOR083W, strain WHI5, hits give low values 0.958 | locus YOR106W, strain vam3, hits give low values 0.983 | locus YOR231W, strain MKK1, hits give low values 0.978 | locus YOR265W, strain rbl2, hits give low values 0.975 | locus YOR270C, strain vph1, hits give low values 0.888 | locus YOR290C, strain snf2, hits give low values 0.965 | locus YPL051W, strain arl3, hits give low values 0.994 | locus YPL055C, strain LGE1, hits give low values 0.987 | locus YPL078C, strain atp4, hits give low values 0.985 | locus YPL106C, strain sse1, hits give low values 0.92 | locus YPL240C, strain hsp82, hits give low values 0.967 | locus YPL241C, strain CIN2, hits give low values 0.992 | locus YPL256C, strain CLN2, hits give low values 0.97
